Results from PubChem BioAssay (Tox21).
Inconclusive results are not listed. Activity calls are given as the source filed them. Unless noted, calls come from the whole dose curve; as a rule, active = well fitted curve in the direction sought with a large enough effect in the repeat runs; inconclusive = weak or mixed curves; inactive = no such curve, though single readings can be large; an effect the other way counts as inactive or inconclusive.

How the values were obtained:
[1] = qHTS assay for small molecule agonists of the p53 signaling pathway (AID 651631; calls by dose curve; note: nearly all actives have a fitted effect of over 15% in size)
Method in brief: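 Stably transfected HCT-116 cells (beta-lactamase behind p53 response elements) get compounds after a 5 h settling period; 16 h later at 37 °C, FRET substrate is loaded and fluorescence read after 2 h.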

[2] = qHTS assay for small molecules that induce genotoxicity in human embryonic kidney cells expressing luciferase-tagged ATAD5 (AID 651632); note: nearly all actives have a fitted effect of over 15% in size; note: potency is the fitted concentration of half-maximal effect
Method in brief: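 Increased luciferase signal from ATAD5-tagged reporter cells indicates DNA-damage-driven ATAD5 induction. HEK293T cells are treated for 16 hr at 37C before detection with Amplite.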

[3] = qHTS assay for small molecule agonists of the p53 signaling pathway - cell viability (AID 651633; calls by dose curve;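 note: p53RE-bla HCT reporter cells with a stable beta-lactamase p53 reporter; series mostly up to about 83 µM; nearly all actives have a fitted effect of over 30% in size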)
Method in brief: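 Viability counter-read: CellTiter-Glo luminescence (30 min, room temperature) in the same p53RE-bla plates. These plates had been exposed to compounds for 16 h at 37 C.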

[4] = qHTS assay for small molecules that induce genotoxicity in human embryonic kidney cells expressing luciferase-tagged ATAD5 - cell viability (AID 651634; calls by dose curve; note: nearly all actives have a fitted effect of over 25% in size)
Method in brief: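 Cytotoxicity counterscreen in HEK293T cells bearing an ATAD5-luciferase reporter: live-cell protease activity measured by CellTiter-Fluor fluorescence after 15.5 hr compound exposure.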

[5] = qHTS assay for small molecule disruptors of the mitochondrial membrane potential - cell viability (AID 720634; calls by dose curve;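 note: human HepG2 liver cancer cells; series mostly up to about 83 µM; nearly all actives have a fitted effect of over 20% in size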)
Method in brief: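 After overnight attachment at 37 C, HepG2 cells received compound or DMSO vehicle for 1 hr. Viability is then taken from ATP-driven luminescence following a 30 min room-temperature CellTiter-Glo step.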

[6] = qHTS assay for small molecule disruptors of the mitochondrial membrane potential (AID 720635)
Method in brief: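 Mitochondrial membrane potential tracked with Mito-MPS dye, red aggregates (ex 540/em 590 nm) against green monomers (ex 490/em 535 nm). Compound treatment 1 hr at 37C, dye 30 min in HepG2.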

[7] = qHTS assay to test for compound auto fluorescence at 590 nm (red) in HepG2 cells (AID 720674)
Method in brief: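 Red autofluorescence (Ex/Em 540/590 nm, Rose Bengal sodium equivalents) was measured in HepG2 cells, 2,000 per well in MEM plus 10% FBS, plated overnight at 37 C. Readings were taken 1 hr after adding 23 nL compound or DMSO, at 37 C and 5% CO2.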

[8] = qHTS assay to test for compound auto fluorescence at 535 nm (green) in HepG2 cells (AID 720675)
[9] = qHTS assay to test for compound auto fluorescence at 460 nm (blue) in HEK293 cells (AID 720678)
Method in brief: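 HEK293 cells (2,000/well, medium with 10% dialyzed FBS) attached 4-5 hr, then exposed to compound overnight at 37C, 5% CO2. Blue fluorescence read at 405/460 nm, with triamterene as reference fluorophore.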

[10] = qHTS assay to test for compound auto fluorescence at 590 nm (red) in HEK293 cells (AID 720679)
Method in brief: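 HEK293 cells (2,000/well, 10% dialyzed FBS) attached 4-5 hr, then dosed with compound or DMSO and incubated overnight at 37C, 5% CO2. Red fluorescence read at 540/590 nm, Rose Bengal sodium as reference fluorophore.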

[11] = qHTS assay to test for compound auto fluorescence at 535 nm (green) in HEK293 cells (AID 720680)
[12] = qHTS assay to test for compound auto fluorescence at 460 nm (blue) in HEK293 cell free culture (AID 720681)
Method in brief: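 Blue fluorescence (Ex 405/Em 460 nm, triamterene-equivalent) was read immediately after pin transfer of compound or DMSO into medium (DMEM, 10% FBS) without cells.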

[13] = qHTS assay to test for compound auto fluorescence at 535 nm (green) in HEK293 cell free culture (AID 720682)
Method in brief: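 Using fluorescein as calibrant, autofluorescence was quantified at 485/535 nm in cell-free DMEM containing 10% FBS after pintool addition of compound or vehicle.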

[14] = qHTS assay to test for compound auto fluorescence at 590 nm (red) in HEK293 cell free culture (AID 720683)
Method in brief: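 Red-channel autofluorescence of compounds in culture medium (DMEM, 10% FBS), no cells, measured at 540/590 nm. Rose Bengal sodium is the reference fluorophore for equivalence.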

[15] = qHTS assay to test for compound auto fluorescence at 590 nm (red) in HepG2 cell free culture (AID 720684)
Method in brief: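 Steps: dispense MEM/10% FBS medium, no cells; pin compound or DMSO vehicle; read red channel, Ex/Em 540/590 nm. Output given as Rose Bengal sodium equivalents.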

[16] = qHTS assay to test for compound auto fluorescence at 460 nm (blue) in HepG2 cell free culture (AID 720685)
Method in brief: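 Compound (23 nL) or DMSO pinned into cell-free MEM with 10% FBS; blue fluorescence read at 405/460 nm excitation/emission, expressed as auto-fluorescence equivalency to triamterene.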

[17] = qHTS assay to test for compound auto fluorescence at 535 nm (green) in HepG2 cell free culture (AID 720686)
[18] = qHTS assay to test for compound auto fluorescence at 460 nm (blue) in HepG2 cells (AID 720687)
Method in brief: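 Blue-channel autofluorescence (Ex/Em 405/460 nm, triamterene-equivalent) was measured after 1 hr compound exposure at 37 C, 5% CO2. Cells were HepG2, plated overnight at 37 C in MEM plus 10% FBS.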

[19] = target: Glucocorticoid receptor (Homo sapiens) (UniProt P04150); test: qHTS assay to identify small molecule agonists of the glucocorticoid receptor (GR) signaling pathway (AID 720691; active = well fitted activation curve with a large enough effect in the signal ratio in the repeat runs, not every such curve was filed as active; the % refers to the signal ratio)
Glucocorticoid receptor (Homo sapiens), sequence (P04150 whole entry, looked up): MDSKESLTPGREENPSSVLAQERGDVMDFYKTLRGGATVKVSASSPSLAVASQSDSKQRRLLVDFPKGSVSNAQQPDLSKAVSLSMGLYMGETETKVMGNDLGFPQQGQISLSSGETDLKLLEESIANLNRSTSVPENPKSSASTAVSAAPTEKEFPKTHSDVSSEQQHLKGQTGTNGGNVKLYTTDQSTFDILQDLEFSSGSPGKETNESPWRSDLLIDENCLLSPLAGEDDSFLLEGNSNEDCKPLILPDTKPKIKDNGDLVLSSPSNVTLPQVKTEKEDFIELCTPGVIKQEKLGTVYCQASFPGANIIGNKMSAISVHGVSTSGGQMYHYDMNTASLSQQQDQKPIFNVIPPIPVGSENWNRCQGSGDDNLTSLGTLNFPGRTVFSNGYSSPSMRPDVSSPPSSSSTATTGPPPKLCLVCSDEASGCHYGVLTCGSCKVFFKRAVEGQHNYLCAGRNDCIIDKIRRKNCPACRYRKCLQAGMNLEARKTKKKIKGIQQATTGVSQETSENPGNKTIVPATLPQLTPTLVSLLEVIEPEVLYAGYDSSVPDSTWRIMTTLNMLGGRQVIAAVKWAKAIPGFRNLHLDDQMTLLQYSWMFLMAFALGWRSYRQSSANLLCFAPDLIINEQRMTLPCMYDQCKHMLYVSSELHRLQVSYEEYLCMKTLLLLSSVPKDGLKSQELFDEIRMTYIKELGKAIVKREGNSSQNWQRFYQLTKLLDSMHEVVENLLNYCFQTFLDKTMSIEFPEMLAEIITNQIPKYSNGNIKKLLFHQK
Method in brief: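 Agonist mode in a HeLa line carrying a GRE-controlled beta-lactamase reporter. Compounds act for 18 h at 37 C before a 2 h room-temperature FRET substrate step and fluorescence reading.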

[20] = target: Glucocorticoid receptor (Homo sapiens) (UniProt P04150); test: qHTS assay to identify small molecule antagonists of the glucocorticoid receptor (GR) signaling pathway (AID 720692; active = well fitted inhibition curve with a large enough effect in the signal ratio in the repeat runs, not every such curve was filed as active; the % refers to the signal ratio)
Method in brief: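 Cells plated, rested 4 h at 37 C/5% CO2; compounds in DMSO pin-transferred; dexamethasone added to 5 nM final; 18 h at 37 C; B/G FRET substrate added, 2 h room temperature; fluorescence measured.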
% is set by controls: 0 for no effect and ±100 for the full control effect.

CN(C)C(=O)CNC(=O)Cc1ccccc1
inactive: outcome [1] | Potency [2] | outcome [3] | Potency [4] | outcome [5] | Potency [6] | outcome [7] | outcome [8] | outcome [9] | outcome [10] | outcome [11] | outcome [12] | outcome [13] | outcome [14] | outcome [15] | outcome [16] | outcome [17] | outcome [18] | Potency [19] | outcome [20]

N#Cc1ccc(C(=O)O)cc1
inactive: outcome [1] | Potency [2] | outcome [3] | Potency [4] | outcome [5] | Potency [6] | outcome [7] | outcome [8] | outcome [9] | outcome [10] | outcome [11] | outcome [12] | outcome [13] | outcome [15] | outcome [16] | outcome [17] | outcome [18]

CC(=O)c1sc(C)nc1C
inactive: outcome [1] | Potency [2] | outcome [3] | Potency [4] | outcome [5] | Potency [6] | outcome [7] | outcome [8] | outcome [9] | outcome [11] | outcome [12] | outcome [13] | outcome [14] | outcome [15] | outcome [16] | outcome [17] | outcome [18] | Potency [19]

Cc1ccc(C=O)cc1C
inactive: outcome [1] | Potency [2] | outcome [3] | Potency [4] | outcome [5] | Potency [6] | outcome [7] | outcome [8] | outcome [9] | outcome [11] | outcome [12] | outcome [13] | outcome [14] | outcome [15] | outcome [16] | outcome [17] | outcome [18] | Potency [19] | outcome [20]

CN=C(NC#N)Nc1ccc(C2=NNC(=O)CC2C)cc1 (centres undefined)
inactive: outcome [1] | Potency [2] | outcome [3] | Potency [4] | outcome [5] | Potency [6] | outcome [7] | outcome [8] | outcome [9] | outcome [11] | outcome [12] | outcome [13] | outcome [14] | outcome [15] | outcome [16] | outcome [17] | outcome [18]

CCOC(=O)c1ccc(OC(=O)CCCCCN=C(N)N)cc1
inactive: outcome [1] | Potency [2] | outcome [3] | Potency [4] | outcome [5] | Potency [6] | fluorescence, relative to Rose Bengal [7] -0.309% [at 18.6 µM] | fluorescence, % of fluorescein control [8] 0.0329% [at 18.6 µM] | fluorescence, % of fluorescent control [10] 0.895% [at 18.6 µM] | fluorescence, % of fluorescein [11] -0.102% [at 18.6 µM] | fluorescence, % of fluorescent control [12] -0.0274% [at 18.6 µM] | activity change [13] -0.162% [at 18.6 µM] | fluorescence, % of fluorescent control [14] 0.226% [at 18.6 µM] | fluorescence, % of Rose Bengal [15] -0.0877% [at 18.6 µM] | fluorescence, % of fluorescent control [16] 0.0222% [at 18.6 µM] | fluorescence, % of fluorescein control [17] -0.0655% [at 18.6 µM] | fluorescence, % of fluorescent control [18] 0.0159% [at 18.6 µM]

CCOc1cc(NC(C)=O)ccc1C(=O)OC
inactive: outcome [1] | Potency [2] | outcome [3] | Potency [4] | outcome [5] | Potency [6] | outcome [7] | outcome [8] | outcome [9] | outcome [10] | outcome [11] | outcome [12] | outcome [13] | outcome [14] | outcome [15] | outcome [16] | outcome [17] | outcome [18] | Potency [19] | outcome [20]

COc1cc(NS(=O)(=O)c2ccc(N)cc2)nc(OC)n1
inactive: outcome [1] | Potency [2] | outcome [3] | Potency [4] | outcome [5] | Potency [6] | fluorescence, relative to Rose Bengal [7] -0.297% [at 18.6 µM] | fluorescence, % of fluorescein control [8] -0.149% [at 18.6 µM] | fluorescence, % of triamterene [9] 0.216% [at 18.6 µM] | fluorescence, % of fluorescent control [10] -0.0598% [at 18.6 µM] | fluorescence, % of fluorescein [11] 0.0037% [at 18.6 µM] | fluorescence, % of fluorescent control [12] 0.0589% [at 18.6 µM] | activity change [13] -0.0247% [at 18.6 µM] | fluorescence, % of fluorescent control [14] 0.0115% [at 18.6 µM] | fluorescence, % of Rose Bengal [15] 0.441% [at 18.6 µM] | fluorescence, % of fluorescent control [16] -0.0655% [at 18.6 µM] | fluorescence, % of fluorescein control [17] -0.0376% [at 18.6 µM] | fluorescence, % of fluorescent control [18] 0.0701% [at 18.6 µM] | Potency [19] | outcome [20]

c1ccc2c(c1)ccc1c3ccccc3ccc21
active: Potency [2] 0.881 µM
inactive: outcome [1] | outcome [3] | Potency [4] | outcome [5] | Potency [6] | outcome [7] | outcome [8] | outcome [9] | outcome [10] | outcome [11] | outcome [12] | outcome [13] | outcome [14] | outcome [15] | outcome [16] | outcome [17] | outcome [18]

CCCN1C[C@H](CSC)C[C@@H]2c3cccc4[nH]cc(c34)C[C@H]21
inactive: outcome [1] | Potency [2] | outcome [3] | Potency [4] | outcome [5] | Potency [6] | outcome [7] | outcome [8] | outcome [9] | outcome [11] | outcome [12] | outcome [13] | outcome [14] | outcome [16] | outcome [17] | outcome [18] | Potency [19] | outcome [20]

C=Cc1ccccn1
inactive: outcome [1] | Potency [2] | outcome [3] | Potency [4] | outcome [5] | Potency [6] | outcome [7] | outcome [8] | outcome [9] | outcome [10] | outcome [11] | outcome [12] | outcome [13] | outcome [14] | outcome [15] | outcome [16] | outcome [17] | outcome [18] | Potency [19] | outcome [20]

CC(C)NCC(O)COc1ccc(COCCOC(C)C)cc1 (centres undefined)
inactive: outcome [1] | Potency [2] | outcome [3] | Potency [4] | outcome [5] | Potency [6] | outcome [7] | outcome [8] | outcome [9] | outcome [10] | outcome [11] | outcome [12] | outcome [13] | outcome [14] | outcome [15] | outcome [16] | outcome [17] | outcome [18] | Potency [19] | outcome [20]
